About 83,000 compounds went through this panel and 20% of them were active in at least one assay; those are over-represented in the sample as a whole.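 Values shown are percent growth following 48 h exposure of cells in 96-well plates to a single concentration of compound; below 10 was considered active.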 Values without a mark were called inactive. Calls of active or inactive are those of the source.
Legend:
Test in all cases: NCI-60 one-dose screen, 48 h (100 = growth as untreated, 0 = no growth, -100 = all killed)
EKVX NSCLC = details: 10 µM unless noted
SN12C renal = details: 10 µM unless noted
UO-31 renal = details: 10 µM unless noted
TK-10 renal = details: 10 µM unless noted
ACHN renal = details: 10 µM unless noted
CAKI-1 renal = details: 10 µM
CCRF-CEM leukemia = details: 10 µM unless noted
MOLT-4 leukemia = details: 10 µM unless noted
SR leukemia = details: 10 µM unless noted
RPMI-8226 leukemia = details: 10 µM unless noted
OVCAR-8 ovarian = details: 10 µM unless noted
OVCAR-5 ovarian = details: 10 µM unless noted
SK-OV-3 ovarian = details: 10 µM unless noted
IGROV1 ovarian = details: 10 µM unless noted
HS 578T breast = details: 10 µM unless noted
NCI/ADR-RES ovarian = details: 10 µM unless noted
OVCAR-4 ovarian = details: 10 µM unless noted

| SMILES | growth (EKVX NSCLC) [%] | growth (SN12C renal) | growth (UO-31 renal) | growth (TK-10 renal) [%] | growth (ACHN renal) | growth (CAKI-1 renal) | growth (CCRF-CEM leukemia) | growth (MOLT-4 leukemia) | growth (SR leukemia) | growth (RPMI-8226 leukemia) | growth (OVCAR-8 ovarian) | growth (OVCAR-5 ovarian) [%] | growth (SK-OV-3 ovarian) [%] | growth (IGROV1 ovarian) | growth (HS 578T breast) | growth (NCI/ADR-RES ovarian) | growth (OVCAR-4 ovarian) |
| --- | --- | --- | --- | --- | --- | --- | --- | --- | --- | --- | --- | --- | --- | --- | --- | --- | --- |
| O=C1Nc2cc(OC(F)(F)F)ccc2Oc2ccc(-c3ccnc(N4CCNCC4)c3)cc21 | 41.2 | -26.9% (active) | 1.72% (active) | 27.8 | 2.57% (active) | -36.1% (active) | -6.19% (active) | -0.166% (active) | -44% (active) | -50.9% (active) | 20.9% | 14.7 | 20.5 | -1.58% (active) | 2.5% (active) | 5.35% (active) | – |
| COc1ccc(-c2nc3cc(Cl)c(Cl)cc3n2CC(=O)N=Nc2c(O)[nH]c3ccccc23)cc1 | 72.4 | 38.4% | 76.9% | 95.7 | 50.8% | 56.5% | – | 47.4% | 66.4% | 62.5% | 78.4% | 63 | 100 | 52.9% | 53.4% | 44.3% | 75.1% |
| CC1(COc2ccc3ncc(C#Cc4cncc(C(=O)Nc5cc(C(C)(C)C)on5)c4)n3n2)COC1 | 41.5 | 30.4% | 26.9% | 91.6 | 30.6% | 35.4% | 39.5% | 45.6% | 34% | 47.3% | 35.5% | 55.9 | 61.2 | 25% | 15.1% | 22.2% | 55.6% |
| COc1ccc(-c2ccnc3c(C#N)c(Nc4ccccc4)nn23)cc1OC | 98.9 | 89.8% | 67.9% | 65.8 | 86.4% | 60.2% | 93.8% | 84.9% | 73.8% | 78.3% | 85.2% | 83.2 | 100 | 96.1% | 84% | 85.5% | – |
| COc1ccc(-c2nc3cc(Cl)c(Cl)cc3n2CC(=O)N=Nc2c(O)[nH]c3ccc(Cl)cc23)cc1 | 25.7 | 23.2% | 8.66% (active) | 60.9 | -33.8% (active) | 13.6% | – | 34.5% | 51.6% | 40.2% | 45.3% | 35.4 | 52.5 | 5.72% (active) | 2.89% (active) | 17.8% | 5.4% (active) |
| COc1ccc([C@@H]2[C@@H](O)C(=O)N2c2cc(OC)c(OC)c(OC)c2)cc1Cl | 52.4 | 25.6% | 31.8% | 89.4 | 27.9% | 30.6% | 19.6% | – | – | 28.4% | -11.7% (active) | 28.9 | 23.9 | 27.1% | 8.59% (active) | -21.2% (active) | 68.7% |
| C/C(=N\NC(=O)CSc1nc2sc3c(c2c(=O)n1-c1ccccc1)CCC(C)C3)c1ccc(Cl)cc1 (centres undefined) | 31.5 | 29.2% | 17% | 32.8 | 13.4% | 12.8% | – | 14% | 6.22% (active) | 24.9% | 18.8% | 50 | 57.4 | 19.2% | 61.9% | 12.4% | 29.3% |
| CC1CCc2c(sc3nc(SCC(=O)N/N=C/c4ccc(Cl)cc4)n(-c4ccccc4)c(=O)c23)C1 (centres undefined) | 103 | 95.6% | 94.2% | 114 | 81.1% | 75.1% | – | 110% | 96% | 101% | 96.7% | 99.4 | 97.9 | 100% | 82.2% | 97.2% | 99.4% |
| CN1C(=O)/C(=C/C=C/c2ccco2)SC1=S | 87.2 | 84.6% | 58.3% | 113 | 75.7% | – | 60.8% | 90.3% | 79.6% | 64.4% | – | 87.5 | 98.9 | 54.3% | 98.1% | 75.6% | 96.1% |
| CCOC(=O)c1c(Nc2ccccc2)nn2c(-c3ccc(OC)c(OC)c3)ccnc12 | 77.1 | 67.9% | 42.9% | 80.6 | 54.8% | 44.4% | 30.9% | 36.5% | 23.6% | 30.4% | 50.5% | 84.7 | 72 | 102% | 49.4% | 48.9% | – |
| Nc1nc(-c2cccc([N+](=O)[O-])c2)c(N=Nc2ccccc2Cl)s1 | 79.6 | 73.7% | 63.8% | 85.7 | 63.2% | 28.8% | 66.8% | 68.7% | 59.1% | 68.5% | 56.8% | 93.7 | 99.5 | 74.8% | 56.8% | 59.9% | 63.1% |
| CN1CCN(Cc2ccc(NC(=O)c3cncc(C#Cc4[nH]nc5ncncc45)c3)cc2C(F)(F)F)CC1 | 108 | 48.1% | 82.8% | 94.7 | 59.1% | 59.4% | 51% | 47.2% | 48% | 45.2% | 88.7% | 77.7 | 60.8 | 38.2% | 45.9% | 105% | – |
| Cc1ccc(Cc2cnc(NC(=O)/C(C#N)=C/c3ccc(-c4ccc(Cl)cc4)o3)s2)cc1 | 92.7 | 97.4% | 90.1% | 120 | 97.4% | – | 98.4% | 103% | 85.9% | 94.3% | 97.9% | 100 | 90.9 | 86.8% | 102% | 92.8% | 94.6% |
| CCOC(=O)c1c(Nc2ccccc2)nn2c(-c3ccc(Br)cc3)ccnc12 | 81.5 | 68.3% | 65.1% | 90.6 | 34% | – | 85.8% | 87.6% | 70.7% | 95.8% | 69.2% | 80.4 | 59.2 | 71% | 62.8% | 59.8% | 53.5% |

— PubChem BioAssay (NCI)
